Compound activity deposited in PubChem by several laboratories.
DAT uptake mod: changed hDAT dopamine uptake under cocaine IC80, either direction, primary screen, cocaine antagonist project, cell-based, LLC-PK1 hDAT, [14C]-dopamine uptake, MLSMR | LLC-PK1 hDAT cells, [14C]-dopamine uptake with cocaine IC80; actives deviate in either direction | B-score at 10 µM | actives 1.3% (n = 110,000) | AID 449768, 2010;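 active = Z score or B-score, a plate-position-corrected score, falls beyond the plate's 99.7% confidence bounds, in either direction; inactive = both scores lie inside the 99.7% bounds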;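 also: scored against the spread of the other compound wells on the same plate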
EphB4 antag: EphB4-ephrin-B2 interaction antagonists, primary screen, biochemical, TNYL-RAW peptide probe, fluorescence polarization | Ephrin type-B receptor 4 (Homo sapiens), P54760 | EphB4 LBD / TNYL-RAW-Alexa532 peptide | inhibition, % at 7 µM | actives 0.15% (n = 97,000);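 active = inhibition above the screen-wide mean inhibition plus 3 SD, cut at about 15% in these data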;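 also: 0% = DMSO wells and 100% = excess unlabeled TNYL-RAW peptide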
Target sequence (P54760 whole entry, looked up, the tested form may be a part): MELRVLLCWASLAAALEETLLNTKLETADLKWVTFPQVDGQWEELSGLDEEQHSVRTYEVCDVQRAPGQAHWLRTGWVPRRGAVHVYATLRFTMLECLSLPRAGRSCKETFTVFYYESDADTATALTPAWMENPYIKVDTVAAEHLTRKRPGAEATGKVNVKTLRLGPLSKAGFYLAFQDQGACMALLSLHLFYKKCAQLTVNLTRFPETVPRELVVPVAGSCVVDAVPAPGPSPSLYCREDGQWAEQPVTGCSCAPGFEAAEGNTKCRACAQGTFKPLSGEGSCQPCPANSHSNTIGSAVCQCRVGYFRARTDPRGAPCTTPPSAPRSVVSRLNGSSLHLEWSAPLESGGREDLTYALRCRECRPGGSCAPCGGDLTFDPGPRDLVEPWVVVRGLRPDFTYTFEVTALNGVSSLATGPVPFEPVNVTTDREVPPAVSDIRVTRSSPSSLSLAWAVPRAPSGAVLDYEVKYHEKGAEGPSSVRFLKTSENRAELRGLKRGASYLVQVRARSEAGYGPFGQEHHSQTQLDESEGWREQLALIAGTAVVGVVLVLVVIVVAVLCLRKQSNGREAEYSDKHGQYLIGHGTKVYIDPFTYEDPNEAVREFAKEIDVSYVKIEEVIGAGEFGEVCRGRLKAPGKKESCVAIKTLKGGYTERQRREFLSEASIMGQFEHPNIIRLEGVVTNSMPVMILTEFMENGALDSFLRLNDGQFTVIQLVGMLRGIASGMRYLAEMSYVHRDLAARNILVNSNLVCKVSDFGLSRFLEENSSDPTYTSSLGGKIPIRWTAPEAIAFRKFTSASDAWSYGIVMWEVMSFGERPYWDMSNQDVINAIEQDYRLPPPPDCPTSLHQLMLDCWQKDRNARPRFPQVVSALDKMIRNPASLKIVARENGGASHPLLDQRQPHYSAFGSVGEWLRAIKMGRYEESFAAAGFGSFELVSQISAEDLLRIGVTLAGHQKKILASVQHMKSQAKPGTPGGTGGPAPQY
D1 mod: D1 CRE-luciferase signal change, two-sided – cell-based, HEK293 D1, dopamine EC30, D1 allosteric modulator project, primary screen. dopamine EC30 potentiation; actives deviate in either direction. B-score at 10 µM. actives 5.9% (n = 58,000). AID 641, 2007;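 active = luminescence count or its row- and column-corrected plate score outside the 99.7% band of the plate's sample wells, on either side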
D1 mod confirm: D1 receptor positive allosteric modulators, retest, confirmation, cell-based, HEK293 D1, CRE-luciferase, duplicate. actives 88% (n = 2,200). shares compounds with D1 mod. luminescence at 10 µM. dopamine EC30 potentiation; active compounds read high. AID 642, 2007;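 active = luminescence in either of two replicates above the same-plate mean plus 3 SD of the low-dose dopamine control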
D1 ag no DA: D1 receptor agonism without dopamine, confirmation, mechanism study for D1 allosteric modulator project, cell-based, HEK293 D1, CRE-luciferase, secondary assay 1 | shares compounds with D1 mod | luminescence, no dopamine; active compounds read high | luminescence at 10 µM | actives 0.8% (n = 1,900) | AID 646, 2007; in the data active = luminescence above about 3900
Isoprot counter: isoproterenol response counter-screen activity for D1 modulators | shares compounds with D1 mod | HEK293 D1 CRE-luciferase, isoproterenol EC30 counter-screen | calls only at 10 µM | actives 63% (n = 2,200) | AID 647;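 active = luminescence in either replicate above plate mean of wells with a partly effective reference agonist dose plus 3 SD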;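 also: isoproterenol raises cAMP through native beta-adrenoceptor Gs so signal bypasses D1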
Starred values were filed as active, the others as inactive. Only a selection was taken, and hits are over-represented in it overall.

For Cc1ccc2cc3c(N)c(C(=O)N4CCOCC4)sc3nc2c1 the results were EphB4 antag 2.0 and D1 mod -2.42.
`Cn1c(N2CCCC2)nc2c1c(=O)n(Cc1ccc(Cl)cc1)c(=O)n2C` gave DAT uptake mod 0.501, EphB4 antag 1.4, D1 mod 8.97*, D1 mod confirm 17964*, D1 ag no DA 1940 and Isoprot counter active.
Screening CCOc1cc(-c2cc(-c3ccc(N)cc3)nc(N)c2C#N)ccc1O returned DAT uptake mod -0.71, EphB4 antag 3.8, D1 mod 8.59*, D1 mod confirm 19856*, D1 ag no DA 1656 and Isoprot counter active.
Cc1cc(N2CCN(C3CCCC3)CC2)n2nc(C)c(-c3ccccc3)c2n1 was read as D1 mod 0.112.
Screening CCCc1cc(C(N)=O)c(NC(=O)c2ccco2)s1 returned DAT uptake mod 0.0475, EphB4 antag -0.6, D1 mod 5.03*, D1 mod confirm 10424*, D1 ag no DA 1588 and Isoprot counter active.
For COc1ccc(CCNS(=O)(=O)c2ccc3c(c2)OCCO3)cc1OC the results were DAT uptake mod 0.684, EphB4 antag -6.8, D1 mod 5.17*, D1 mod confirm 11256*, D1 ag no DA 1696 and Isoprot counter inactive.
For CCC(C(=O)NC(C)(C)C)N(C(=O)Cn1nnc(-c2ccccc2F)n1)c1cccc2c1CCCC2 (stereo unspecified) the results were DAT uptake mod -1.03 and EphB4 antag -6.3.
CCCn1c(N)c(C(=O)CSc2nc(C)cs2)c(=O)n(C)c1=O was read as DAT uptake mod 2.27 and EphB4 antag 0.9.
C1=Nc2c(NCc3ccccc3)ncnc2Oc2ccccc21 was read as DAT uptake mod 0.936, EphB4 antag -2.8, D1 mod 7.98*, D1 mod confirm 10088*, D1 ag no DA 1584 and Isoprot counter active.
`N#Cc1c(-c2ccccc2)cc(C2CC2)nc1N` gave DAT uptake mod -0.00686, D1 mod 25.3*, D1 mod confirm 29052*, D1 ag no DA 1688 and Isoprot counter active.
Cc1ccc2c(c1)[nH]c1c(N3CCN(Cc4ccccc4)CC3)ncnc12 was read as DAT uptake mod 1.11, EphB4 antag 4.0 and D1 mod -3.89.
CN=C(Nc1ccc(Cl)cc1)c1ccc(C(F)(F)F)cc1 was read as DAT uptake mod -0.00533 and EphB4 antag 1.3.
COC(=O)c1ccccc1NC(=O)N1CCN(C(=O)c2ccco2)CC1 was read as D1 mod -0.0363.
For C#CCNC(=O)C1=C[C@H](c2ccc(C(F)(F)F)cc2)C[C@H](OCCCCO)O1 the results were DAT uptake mod -0.519.
For CCOc1ccc(C2C(C#N)=C(N)SC(N)=C2C#N)cc1OC the results were DAT uptake mod 0.194, D1 mod 6.06*, D1 mod confirm 10912*, D1 ag no DA 1684 and Isoprot counter inactive.
CCOC(=O)C(CC)Sc1nc2c(c(=O)[nH]c(=O)n2C)n1CCc1ccccc1 (stereo unspecified) was read as DAT uptake mod 1.21, EphB4 antag -0.6 and D1 mod 0.141.
`O=C(c1ccco1)N(Cc1ccc([N+](=O)[O-])cc1)c1ccc(Cl)cc1` gave DAT uptake mod 0.559 and EphB4 antag 4.3.
`CCC(=O)N1CCc2cc(S(=O)(=O)N3CCN(c4ccccn4)CC3)ccc21` gave DAT uptake mod -1.63, EphB4 antag -0.1, D1 mod 2.66*, D1 mod confirm 13196*, D1 ag no DA 1512 and Isoprot counter active.
For CCc1nnc(NC(=O)Nc2ccccc2OC)s1 the results were DAT uptake mod -0.993, EphB4 antag 4.5 and D1 mod -0.0867.
`COc1ccc(Cl)cc1N1C(=O)/C(=C\c2sccc2C)N=C1SCC(=O)NC1CC1` gave DAT uptake mod -0.715 and EphB4 antag 4.5.
Screening COc1cc(OC)cc(-c2cc3nc(C)cc(N4CCN(C(=O)c5ccco5)CC4)n3n2)c1 returned EphB4 antag -4.4.
CCc1nc(Nc2ccccc2)c2oc3ccccc3c2n1 was read as DAT uptake mod -0.786 and EphB4 antag -0.2.
Screening O=C1C[C@@H](c2ccc(O[C@@H]3O[C@H](CO)[C@@H](O)[C@H](O)[C@H]3O)cc2)Oc2cc(O)ccc21 returned DAT uptake mod 0.00375.
c1ccc(C2=Nn3c(nnc3-c3ccccn3)SC2)cc1 was read as DAT uptake mod -1.18 and EphB4 antag -5.8.
For [N-]=[N+]=CC(=O)CC(c1ccccc1)N1C(=O)c2ccccc2C1=O (stereo unspecified) the results were EphB4 antag 1.9 and D1 mod 0.424.
For CCCc1nc2c(nnn2Cc2ccccc2)c(=O)[nH]1 the results were DAT uptake mod -1.2, EphB4 antag 2.2, D1 mod 7.11*, D1 mod confirm 11892*, D1 ag no DA 1408 and Isoprot counter active.
CCCc1nnc2n1N=C(c1ccc(OC)c(OC)c1)CS2 was read as DAT uptake mod 1.6, EphB4 antag 0.3, D1 mod 25.8*, D1 mod confirm 22008* and Isoprot counter active.
`O=C(c1cccs1)c1coc2ccc(O)cc12` gave DAT uptake mod -0.796 and EphB4 antag -2.4.
Screening CCOC(=O)c1c(NC(=O)OC)sc(C(=O)N(CC)CC)c1C returned DAT uptake mod 0.0886, EphB4 antag -7.9, D1 mod 4.18*, D1 mod confirm 8956*, D1 ag no DA 1472 and Isoprot counter active.
Screening N#Cc1ccccc1Cn1c(=O)n(-c2ccc(CC(=O)NCc3ccco3)cc2)c(=O)c2sccc21 returned DAT uptake mod 0.00078 and D1 mod -0.216.
Screening Cc1ccccc1Cn1c2ccccc2c2cnn(CC(=O)N3CCN(c4ccccc4)CC3)c(=O)c21 returned DAT uptake mod 1.16 and EphB4 antag -2.9.
For Cc1nn(-c2ccccc2)c(=S)n1-c1ccccc1 the results were DAT uptake mod 1.62, EphB4 antag -2.0 and D1 mod -0.273.
CCC(=O)Nc1ccc2c(c1)OCCO2 was read as DAT uptake mod 0.777 and EphB4 antag 3.5.
Screening CC(=O)Nc1cccc(OCC(O)Cn2c(C)nc3ccccc32)c1 (stereo unspecified) returned DAT uptake mod -0.391 and EphB4 antag -6.8.
`Cc1nc2oc3c(NCC4CCCO4)ncnc3c2c2c1COC(C)(C)C2` (stereo unspecified) gave DAT uptake mod 2.15, EphB4 antag -4.9, D1 mod 6.41*, D1 mod confirm 9548* and Isoprot counter inactive.
For COC(=O)[C@@H](NC(=O)N1CCN(c2cccc(C(F)(F)F)c2)CC1)C(C)C the results were DAT uptake mod -0.0247, EphB4 antag -7.0 and D1 mod -0.0724.
